Experimental findings from PubChem BioAssay (NCI) are described below.

Among the test systems are HCT-15 colon; HT29 colon; SNB-75 CNS; SNB-19 CNS; U251 CNS; PC-3 prostate; SK-MEL-5 melanoma; UACC-62 melanoma; LOX IMVI melanoma; SK-MEL-28 melanoma; SK-MEL-2 melanoma; EKVX NSCLC; SN12C renal; UO-31 renal; TK-10 renal; ACHN renal; CAKI-1 renal; A498 renal; CCRF-CEM leukemia; MOLT-4 leukemia.
Holding throughout (experiment): NCI-60 one-dose screen, 48 h (100 = growth as untreated, 0 = no growth, -100 = all killed)
Conditions in all cases: 10 µM unless noted

About 83,000 compounds went through this panel and 20% of them were active in at least one assay; those are over-represented in the sample as a whole.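 Cells were grown in 96-well plates and exposed to the test compound at a single concentration for 48 hours; results are reported as percent growth, with values below 10 considered active.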 Unmarked numbers belong to inactive results. Calls of active or inactive are those of the source.

Take `CC(C)c1ccc(COCc2cc(CN3CCCC3)c(O)c3ncccc23)cc1`: the growth with HCT-15 colon was -35.5% (active); in the assay on HT29 colon, 30.5%; in the assay on SNB-75 CNS, 25.9%; with SNB-19 CNS it was 17.3%; in the assay with U251 CNS, -13.2% (active); in the assay with PC-3 prostate it was 11.6%. Besides, the growth in the assay on SK-MEL-5 melanoma is 4.48% (active); with UACC-62 melanoma, -9.84% (active); in the assay on LOX IMVI melanoma it was -33% (active); in the assay with SK-MEL-28 melanoma, 27.3%; in the assay on SK-MEL-2 melanoma, -23.9% (active); with EKVX NSCLC it was 33.4%. In addition, the growth is 13.4% in the assay with SN12C renal; -10.6% (active) in the assay on UO-31 renal; 4.79% (active) in the assay with TK-10 renal; 6.16% (active) in the assay with ACHN renal; 3.91% (active) in the assay with CAKI-1 renal; 0.55% (active) in the assay on A498 renal. Also, the figures for the growth in the assay with CCRF-CEM leukemia and in the assay on MOLT-4 leukemia were 1.53% (active) and -5.7% (active), respectively.

As to `O=C(COc1ccc(-c2nc3ccccc3[nH]2)cc1)N=Nc1c(O)[nH]c2ccc(Cl)cc12`, the growth is 93% with HCT-15 colon; 41.2% with HT29 colon; 103% with SNB-75 CNS; 56.5% in the assay on SNB-19 CNS; -45.1% (active) with U251 CNS; 25.9% in the assay on PC-3 prostate. The growth in the assay on SK-MEL-5 melanoma was 94.9%; with UACC-62 melanoma, 100%; in the assay with LOX IMVI melanoma it was 60.7%; in the assay on SK-MEL-28 melanoma, 108%; in the assay with SK-MEL-2 melanoma it was 107%; with EKVX NSCLC, 95.7%. The growth with SN12C renal was 83.9%; in the assay on UO-31 renal, 93.9%; with TK-10 renal it was 88.2%; with ACHN renal, 97.6%; in the assay with CAKI-1 renal, 93.9%; in the assay with A498 renal, 89.8%. In addition, the growth is 27.6% in the assay with CCRF-CEM leukemia and 22.9% with MOLT-4 leukemia.

In the case of `CN(C)CCNC(=O)c1cccc(-c2cnc3ccc(-c4ccc5c(c4)OCO5)nn23)c1`, the growth in the assay on HCT-15 colon is 46%; in the assay with HT29 colon, 10.9%; in the assay on SNB-75 CNS it was 73.2%; in the assay with SNB-19 CNS it was 84.3%; in the assay on U251 CNS it was 86.1%; in the assay with PC-3 prostate, 61.5%. In addition, the growth in the assay with SK-MEL-5 melanoma was 90.8%; in the assay on UACC-62 melanoma, 81.8%; in the assay on LOX IMVI melanoma, 20.7%; in the assay on SK-MEL-28 melanoma, 99.5%; in the assay on SK-MEL-2 melanoma it was 69.8%; with EKVX NSCLC, 90%. Besides, the growth with SN12C renal is 70.8%; in the assay with UO-31 renal it was 36.8%; in the assay with TK-10 renal, 75.9%; with ACHN renal it was 47.8%; with CAKI-1 renal, 36.8%; in the assay on A498 renal it was 90.7%. Also, the results for the growth in the assay with CCRF-CEM leukemia and with MOLT-4 leukemia were 75.7% and 59.4%, respectively.

Consider `CC(C)c1ccc(NC(=O)Nc2ccc(NC(=O)CCCC(=O)NOCc3ccccc3)cc2)cc1`, for which the growth with HCT-15 colon was 99.8%; with HT29 colon, 79.4%; with SNB-75 CNS, 80.2%; in the assay on SNB-19 CNS, 91.3%; with U251 CNS it was 85.6%; in the assay with PC-3 prostate, 93.3%. The growth was 83.8% in the assay on SK-MEL-5 melanoma; 89.2% in the assay on UACC-62 melanoma; 82.2% in the assay on LOX IMVI melanoma; 94.4% in the assay with SK-MEL-28 melanoma; 87.7% in the assay with SK-MEL-2 melanoma; 105% in the assay with EKVX NSCLC. Further, the growth is 92.8% in the assay on SN12C renal; 85% in the assay on UO-31 renal; 103% in the assay with TK-10 renal; 87.4% with ACHN renal; 87.9% in the assay on CAKI-1 renal; 96.4% with A498 renal. Moreover, the growth in the assay with CCRF-CEM leukemia was 75.1%; in the assay on MOLT-4 leukemia, 71.1%.

As for `Cc1ccc(CNc2ccc(Cl)cc2NCc2ccc(C)c(O)c2)cc1O`, the growth in the assay with HCT-15 colon was 7.28% (active); in the assay with HT29 colon, 49.1%; in the assay on SNB-75 CNS, 41.1%; in the assay with SNB-19 CNS it was 29.5%; in the assay on U251 CNS, 21.9%; with PC-3 prostate, 7.21% (active). Moreover, the growth with SK-MEL-5 melanoma is 32.7%; with UACC-62 melanoma, 38.6%; in the assay with LOX IMVI melanoma it was 2.86% (active); in the assay with SK-MEL-28 melanoma it was 31.9%; with SK-MEL-2 melanoma, 33.3%; with EKVX NSCLC, 80.2%. Moreover, the growth is -27.8% (active) in the assay with SN12C renal; 11.9% with UO-31 renal; 52.3% with TK-10 renal; 0.115% (active) in the assay with ACHN renal; 37.4% with CAKI-1 renal; 82.2% in the assay on A498 renal. The growth in the assay with CCRF-CEM leukemia is 9.13% (active); in the assay on MOLT-4 leukemia, -10.5% (active).

`CCCCCCNC(=O)Oc1ccc(/C(=C(/C)Cc2ccc(OC)cc2)c2ccc(OCCCN(C)C)cc2)cc1`: the growth in the assay on HCT-15 colon was -6.62% (active); in the assay on HT29 colon it was -55.9% (active); in the assay on SNB-75 CNS, 65.9%; in the assay on SNB-19 CNS, 45.7%; with U251 CNS it was -46.7% (active); with PC-3 prostate, 24.3%. The growth is 6.74% (active) with SK-MEL-5 melanoma; -25.1% (active) with UACC-62 melanoma; -60.5% (active) in the assay on LOX IMVI melanoma; -43.5% (active) in the assay on SK-MEL-28 melanoma; 26.9% in the assay with SK-MEL-2 melanoma; 83% with EKVX NSCLC. Besides, the growth in the assay on SN12C renal is 45.8%; in the assay on UO-31 renal, 0.897% (active); in the assay with TK-10 renal, 51.3%; with ACHN renal it was 37%; with CAKI-1 renal, 44.5%; with A498 renal it was 97.3%. In addition, the results for the growth in the assay on CCRF-CEM leukemia and in the assay with MOLT-4 leukemia were -2.26% (active) and -12.3% (active), respectively.

In the case of `O=C1c2cccnc2C(=O)c2c1c(C(=O)NCCn1ccnc1)c1ccccn21`, the growth is 30.3% in the assay with HCT-15 colon; 7.18% (active) in the assay on HT29 colon; 37.3% in the assay with SNB-75 CNS; 30.8% in the assay with SNB-19 CNS; 13% in the assay on U251 CNS; 8.68% (active) in the assay with PC-3 prostate. Moreover, the growth in the assay with SK-MEL-5 melanoma is -97% (active); with UACC-62 melanoma, -24.5% (active); in the assay on LOX IMVI melanoma it was 6.67% (active); with SK-MEL-28 melanoma it was 68.4%; in the assay on SK-MEL-2 melanoma, 26.6%; in the assay on EKVX NSCLC, 56.9%. Besides, the growth in the assay with SN12C renal is 4.77% (active); in the assay with UO-31 renal, 61.3%; in the assay with TK-10 renal, 116%; in the assay with ACHN renal, 31.5%; with CAKI-1 renal, 86.9%; with A498 renal, 57.3%. For the same compound, the growth with CCRF-CEM leukemia was 11.8%; in the assay with MOLT-4 leukemia, 1.95% (active).

`CO[C@]12C=C/C(=C(/C(=O)OCc3cccnc3)C(=O)CCCCCCCC[C@@]3(OC)C=C/C(=C(/C(=O)OCc4cccnc4)C(=O)CCCCCCCC1)O3)O2`: the growth in the assay with HCT-15 colon is 2.29% (active); with HT29 colon, 14.5%; in the assay on SNB-75 CNS it was 55%; in the assay with SNB-19 CNS, 33.7%; in the assay on U251 CNS, 20.3%; in the assay on PC-3 prostate, 8.77% (active). The growth is -59.1% (active) with SK-MEL-5 melanoma; -54% (active) in the assay on UACC-62 melanoma; -35.9% (active) with LOX IMVI melanoma; -5.65% (active) in the assay on SK-MEL-28 melanoma; 21.4% in the assay with SK-MEL-2 melanoma; 12.8% in the assay on EKVX NSCLC. Besides, the growth was 5.99% (active) with SN12C renal; -10.7% (active) in the assay on UO-31 renal; 39% in the assay with TK-10 renal; -19.3% (active) in the assay on ACHN renal; 22.9% in the assay with CAKI-1 renal; 1.93% (active) in the assay on A498 renal. For the same compound, the growth in the assay on CCRF-CEM leukemia was 1.38% (active); with MOLT-4 leukemia, -2.22% (active).
